# Measurements: PubChem BioAssay
# Inconclusive results are not listed. Active and inactive are the calls of the source. Unless noted, how the calls were made is not given here.
# Legend:
# [1] = RPL19A-GFP modulators, yeast TOR pathway, confirmation, cell-based, S. cerevisiae, flow cytometry, cherry picks, mother/daughter gates (AID 2270;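 active means GFP response below 50% of the DMSO control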); conditions: S. cerevisiae RPL19A-GFP strain, 3 h, at 10 µM, stronger effect = lower value, 100 = same GFP as DMSO wells
# [2] = LAP4-GFP expression modulators in yeast, confirmation, cell-based, cherry picks, flow cytometry, mother/daughter gates (AID 2271;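 active means GFP response above 150% of the DMSO control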;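 further: ratio of sample to DMSO plate mean so 100% equals DMSO level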); conditions: S. cerevisiae LAP4-GFP strain, 3 h, at 10 µM, stronger effect = higher value
# [3] = modulators of CIT2-GFP expression in yeast, confirmation, S. cerevisiae, GFP fusion, cherry picks, mother/daughter gates (AID 2274;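 active means GFP response above 150% of the DMSO level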); conditions: S. cerevisiae CIT2-GFP strain, flow cytometry, 3 h, at 10 µM, stronger effect = higher value
# [4] = yeast TOR pathway RPL19A-GFP modulators, primary screen, cell-based, S. cerevisiae, multiplex flow cytometry (AID 1862; in the data active means percent of DMSO control GFP below about 86%;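 further: lower values mimic rapamycin by blocking the RPL19A rise seen in DMSO cells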); conditions: S. cerevisiae RPL19A-GFP strain, flow cytometry fluorescence, 3 h; at 10 µM; stronger effect = lower value
# [5] = modulators of MEP2-GFP levels in yeast, primary screen, S. cerevisiae, multiplex flow cytometry (AID 1867;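 active means GFP response, as percent of the DMSO control, above the screen-wide mean plus 3 SD, about 139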;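 further: median GFP channel fluorescence of barcode-gated MEP2-GFP cells measured by flow cytometry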); conditions: S. cerevisiae MEP2-GFP strain, 3 h, at 10 µM, stronger effect = higher value
# [6] = modulators of CIT2-GFP expression in yeast, primary screen, S. cerevisiae, GFP fusion, multiplex flow cytometry (AID 1870;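 active means percent response above a set limit, the screen-wide mean plus 3 SD, cut at about 130% in these data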;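 further: barcoded CIT2-GFP strain pooled with four other GFP strains with rapamycin as positive control; median GFP fluorescence per well over plate mean of DMSO wells so 100% = DMSO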); conditions: 3 h, at 10 µM, stronger effect = higher value
# [7] = modulators of LAP4-GFP expression in yeast, primary screen, S. cerevisiae, multiplex flow cytometry (AID 1873;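 active means GFP signal, as percent of the solvent control, above the screen mean plus 3 SD, about 149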); conditions: 3 h, at 10 µM, stronger effect = higher value
# [8] = inhibitors of CD8+ T cell-vesicle binding, pilot screen, LFA-1/ICAM-1 modulator project, MLPCN validation set, flow cytometry (AID 2523;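 active means response below a set limit, under 55% cells CD8-positive and vesicle-bound, and CD8 cells' 90th-percentile brightness under 279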;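 on vesicle binding response: mean PE anti-B7-1 fluorescence of CD8+ cells relative to row control; 100% = QL9-loaded vesicles with DMSO vehicle in the same plate row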); conditions: 2C mouse CD8+ T cells, at 7 µM, stronger effect = lower value; double positive events: measured here: CD8+/vesicle+ event percentage
# [9] = molecular target: Integrin beta-1 (Homo sapiens) + Integrin alpha-4 (Homo sapiens) (UniProt P13612+P05556); experiment: inhibition of HUTS-21 binding to VLA-4, pilot screen, VLA-4 allosteric modulator project, U937 cells, HUTS-21 mAb, flow cytometry, validation set (AID 2674;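 active means inhibition above 50%, about 3 SD of the validation set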;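 further: antibody binding induced by the VLA-4 ligand LDV present at three times its Kd; 0% = LDV ligand with antibody and no compound and 100% = antibody without LDV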); conditions: HUTS-21 LIBS mAb binding, at 6.7 µM, stronger effect = higher value
# Chain of Integrin beta-1 (Homo sapiens) + Integrin alpha-4 (Homo sapiens) (P05556 whole entry, looked up): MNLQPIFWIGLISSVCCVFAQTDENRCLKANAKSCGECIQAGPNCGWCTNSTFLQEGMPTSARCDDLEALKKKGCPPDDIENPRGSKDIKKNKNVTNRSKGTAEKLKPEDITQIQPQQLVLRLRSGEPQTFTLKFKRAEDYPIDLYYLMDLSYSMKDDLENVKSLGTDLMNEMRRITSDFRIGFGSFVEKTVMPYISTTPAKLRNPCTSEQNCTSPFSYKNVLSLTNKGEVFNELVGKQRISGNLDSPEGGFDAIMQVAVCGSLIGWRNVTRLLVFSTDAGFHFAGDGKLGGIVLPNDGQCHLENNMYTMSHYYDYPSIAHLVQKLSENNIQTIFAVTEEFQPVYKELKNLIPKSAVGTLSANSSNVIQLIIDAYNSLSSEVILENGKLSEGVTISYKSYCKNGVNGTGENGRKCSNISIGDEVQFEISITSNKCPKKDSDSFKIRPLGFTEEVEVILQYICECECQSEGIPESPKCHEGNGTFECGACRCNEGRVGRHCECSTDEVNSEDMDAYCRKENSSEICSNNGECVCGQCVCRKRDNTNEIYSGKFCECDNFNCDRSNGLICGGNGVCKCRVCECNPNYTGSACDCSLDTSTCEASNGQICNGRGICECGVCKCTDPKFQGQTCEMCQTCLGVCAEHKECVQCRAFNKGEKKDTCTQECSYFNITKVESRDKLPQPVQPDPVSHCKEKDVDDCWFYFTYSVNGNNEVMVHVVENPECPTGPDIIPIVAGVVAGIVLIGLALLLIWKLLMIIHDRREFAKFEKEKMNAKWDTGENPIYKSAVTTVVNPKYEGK
# Chain of Integrin beta-1 (Homo sapiens) + Integrin alpha-4 (Homo sapiens) (P13612 whole entry, looked up): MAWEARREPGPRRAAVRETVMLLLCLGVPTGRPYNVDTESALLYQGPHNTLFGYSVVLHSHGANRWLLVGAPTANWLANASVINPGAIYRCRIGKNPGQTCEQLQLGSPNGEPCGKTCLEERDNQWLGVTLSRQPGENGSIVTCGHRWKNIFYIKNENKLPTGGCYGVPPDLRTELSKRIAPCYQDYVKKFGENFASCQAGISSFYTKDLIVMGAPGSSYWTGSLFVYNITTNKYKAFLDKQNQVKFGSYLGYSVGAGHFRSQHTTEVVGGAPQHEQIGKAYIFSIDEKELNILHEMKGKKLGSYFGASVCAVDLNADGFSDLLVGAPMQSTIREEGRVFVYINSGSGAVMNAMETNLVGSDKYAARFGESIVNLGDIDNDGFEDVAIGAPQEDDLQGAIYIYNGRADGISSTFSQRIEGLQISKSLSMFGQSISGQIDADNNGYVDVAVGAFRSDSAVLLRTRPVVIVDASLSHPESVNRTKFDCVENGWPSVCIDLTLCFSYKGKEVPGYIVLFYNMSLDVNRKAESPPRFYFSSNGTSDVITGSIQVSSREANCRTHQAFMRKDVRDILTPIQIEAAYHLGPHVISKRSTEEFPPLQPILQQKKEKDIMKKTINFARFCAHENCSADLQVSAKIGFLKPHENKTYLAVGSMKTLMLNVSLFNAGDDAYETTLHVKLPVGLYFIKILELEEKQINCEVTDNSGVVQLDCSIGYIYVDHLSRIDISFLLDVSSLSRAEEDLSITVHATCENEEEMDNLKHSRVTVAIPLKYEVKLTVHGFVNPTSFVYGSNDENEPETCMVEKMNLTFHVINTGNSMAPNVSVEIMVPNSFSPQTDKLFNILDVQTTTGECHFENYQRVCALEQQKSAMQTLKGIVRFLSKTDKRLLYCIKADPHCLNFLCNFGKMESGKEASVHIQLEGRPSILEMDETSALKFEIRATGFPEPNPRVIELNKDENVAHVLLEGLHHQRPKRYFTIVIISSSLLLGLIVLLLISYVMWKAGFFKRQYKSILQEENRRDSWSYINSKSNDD
# [10] = superoxide lowering in aged yeast cells, pilot screen, validation compound set (AID 2706;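 active means superoxide response below 65% of plate, a cut near 3 SD across the whole screen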;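 further: yeast exposed to compound for one week at 30 degrees C before staining; 100% = mean of all compound wells on the same plate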); conditions: S. cerevisiae aging, superoxide DHE fluorescence; at 10 µM; stronger effect = lower value
# [11] = molecular target: Beta-adrenergic receptor kinase 1 (Homo sapiens) (UniProt P25098); experiment: GRK2 binders displacing RNA aptamer, biochemical, validation, human GRK2, bead flow cytometry (AID 488806;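 active means aptamer binding inhibition above 30%, about 3 SD of noise from non-fluorescent compounds; inactive means inhibition at or below 30%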); conditions: bead-bound GRK2, FAM-aptamer displacement, at 10 µM, stronger effect = higher value
# Chain of Beta-adrenergic receptor kinase 1 (Homo sapiens) (P25098 whole entry, looked up): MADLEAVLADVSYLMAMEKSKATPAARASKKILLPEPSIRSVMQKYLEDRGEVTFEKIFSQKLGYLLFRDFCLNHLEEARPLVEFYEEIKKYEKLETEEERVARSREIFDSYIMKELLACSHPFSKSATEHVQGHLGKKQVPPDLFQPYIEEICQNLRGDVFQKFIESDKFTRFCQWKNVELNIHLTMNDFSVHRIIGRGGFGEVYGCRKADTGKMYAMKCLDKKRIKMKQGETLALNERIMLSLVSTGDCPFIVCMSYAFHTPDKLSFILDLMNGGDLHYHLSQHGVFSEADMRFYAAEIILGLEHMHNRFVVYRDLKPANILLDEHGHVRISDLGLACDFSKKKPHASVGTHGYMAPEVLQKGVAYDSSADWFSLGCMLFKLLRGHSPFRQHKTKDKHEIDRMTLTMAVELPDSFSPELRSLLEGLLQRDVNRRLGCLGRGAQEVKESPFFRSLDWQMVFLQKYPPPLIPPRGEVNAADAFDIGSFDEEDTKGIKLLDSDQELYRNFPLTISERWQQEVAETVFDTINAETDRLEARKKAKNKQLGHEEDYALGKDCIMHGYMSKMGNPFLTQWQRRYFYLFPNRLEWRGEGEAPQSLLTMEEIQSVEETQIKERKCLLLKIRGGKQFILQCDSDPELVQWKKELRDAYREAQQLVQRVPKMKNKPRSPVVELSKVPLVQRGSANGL
# [12] = molecular target: AP-2 complex subunit beta (Homo sapiens) (UniProt P63010); experiment: inhibitors of arrestin peptide binding to AP2, pilot screen, biochemical, validation set, GST-AP2 beads, flow cytometry (AID 504541;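 active means inhibition above 54%, about 3 SD of non-fluorescent compounds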;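 further: AP2 carries R879A mutation and is captured from E. coli lysate; bead-bound FITC arrestin peptide fluorescence measuring arrestin peptide binding to AP2; 0% = DMSO wells and 100% = excess unlabeled arrestin peptide control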); conditions: FITC arrestin peptide, at 10 µM, stronger effect = higher value
# [13] = yeast V-ATPase proton transport modulators, S. cerevisiae, pHLuorin, HTS validation (AID 504600; in the data active means response above about 15%;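 further: plate controls were DMSO for no effect and reference compound for full effect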); conditions: S. cerevisiae pHLuorin cytosolic pH, at 10 µM, stronger effect = higher value
# [14] = test system: anti-desmoglein-3 scFv antibody binding to human DSG3; experiment: inhibitors of anti-DSG3 scFv binding to DSG3, pilot screen, biochemical, validation compound set, bead-based, flow cytometry (AID 588368;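 active means binding below the plate cutoff, the plate median minus 3 SD, with a reading above zero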;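 further: signal is the median channel fluorescence of bead-bound GFP antibody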); conditions: Protein G beads, DSG3-Fc, scFv-GFP binding, at 10 µM, stronger effect = lower value
# [15] = test system: Botulinum neurotoxin type F light chain protease (Clostridium botulinum); experiment: Botulinum neurotoxin type F light chain protease inhibition, multiplex microsphere flow cytometry, validation set (AID 588459); conditions: multiplex microsphere protease substrate cleavage assay, at 10 µM, stronger effect = higher value
# [16] = molecular target: Botulinum neurotoxin type A (Clostridium botulinum) (UniProt P0DPI0); experiment: BoNT/A light chain protease inhibitors, biochemical, multiplex microsphere flow cytometry, validation set (AID 588460); conditions: at 10 µM, stronger effect = higher value
# Chain of Botulinum neurotoxin type A (Clostridium botulinum) (P0DPI0 whole entry, looked up): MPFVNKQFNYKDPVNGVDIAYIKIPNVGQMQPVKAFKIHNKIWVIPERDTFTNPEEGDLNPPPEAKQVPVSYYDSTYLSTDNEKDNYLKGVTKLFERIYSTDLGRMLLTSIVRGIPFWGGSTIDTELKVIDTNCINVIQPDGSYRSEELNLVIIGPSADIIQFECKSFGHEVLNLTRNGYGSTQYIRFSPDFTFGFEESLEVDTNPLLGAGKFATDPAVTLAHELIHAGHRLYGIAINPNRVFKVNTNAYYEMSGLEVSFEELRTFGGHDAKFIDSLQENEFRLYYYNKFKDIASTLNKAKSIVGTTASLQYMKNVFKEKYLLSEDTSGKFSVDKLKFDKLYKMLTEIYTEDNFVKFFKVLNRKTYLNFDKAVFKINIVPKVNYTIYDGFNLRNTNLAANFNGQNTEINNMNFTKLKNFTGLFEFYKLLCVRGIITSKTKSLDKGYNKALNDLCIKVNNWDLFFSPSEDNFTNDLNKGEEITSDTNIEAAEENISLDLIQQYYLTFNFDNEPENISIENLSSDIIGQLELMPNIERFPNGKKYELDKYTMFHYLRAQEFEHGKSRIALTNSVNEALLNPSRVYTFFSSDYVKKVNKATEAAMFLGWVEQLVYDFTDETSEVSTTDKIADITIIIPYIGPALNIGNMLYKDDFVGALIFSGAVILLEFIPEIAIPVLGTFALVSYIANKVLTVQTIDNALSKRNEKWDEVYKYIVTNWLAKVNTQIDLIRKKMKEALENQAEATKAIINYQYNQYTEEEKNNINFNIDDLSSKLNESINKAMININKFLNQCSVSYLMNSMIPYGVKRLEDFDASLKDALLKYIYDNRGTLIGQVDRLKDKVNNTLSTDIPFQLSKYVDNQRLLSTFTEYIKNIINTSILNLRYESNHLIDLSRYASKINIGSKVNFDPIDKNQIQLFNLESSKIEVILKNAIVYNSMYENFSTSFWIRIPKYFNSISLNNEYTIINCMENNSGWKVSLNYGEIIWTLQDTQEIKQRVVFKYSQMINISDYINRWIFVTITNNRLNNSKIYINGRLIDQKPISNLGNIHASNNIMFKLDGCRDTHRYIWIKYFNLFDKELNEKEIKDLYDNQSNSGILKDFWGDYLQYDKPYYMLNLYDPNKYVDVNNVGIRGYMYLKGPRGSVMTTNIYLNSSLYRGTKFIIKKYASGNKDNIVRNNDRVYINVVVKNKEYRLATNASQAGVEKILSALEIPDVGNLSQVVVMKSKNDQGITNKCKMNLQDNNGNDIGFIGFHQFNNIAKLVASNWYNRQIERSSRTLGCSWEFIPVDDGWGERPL
# [17] = molecular target: Lethal factor (Bacillus anthracis) (UniProt P15917); experiment: Lethal factor protease inhibitors, Bacillus anthracis, multiplex microsphere cleavage assay, validation set (AID 588461); conditions: flow cytometry, at 10 µM, stronger effect = higher value
# [18] = inhibitors of fungal efflux pumps CDR1, CDR2, MDR1, pilot screen, validation compound set, multiplex, phenotypic (AID 588506;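 active means efflux inhibition above 0.42, the validation set average plus 4 SD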;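 further: Nile Red retained in cells so higher fluorescence means more efflux inhibition; 0 = negative control wells and 1 = enniatin B 25 µM full block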); conditions: S. cerevisiae pump-expressing triplex, Nile Red efflux flow cytometry; at 10 µM; stronger effect = higher value
# [19] = molecular target: ATP-binding cassette sub-family B member 6 (Homo sapiens) (UniProt Q9NP58); experiment: ABCB6 transporter inhibitors, pilot screen, K562-ABCB6 cells, flow cytometry, validation set (AID 588550;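 active means inhibition above the screen-wide mean plus 3 SD, about 51%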;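 further: 0% = DMSO wells and 100% = benzethonium chloride 70 µM positive control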); conditions: K562-ABCB6 porphyrin accumulation, 1 h, at 10 µM, stronger effect = higher value
# Chain of ATP-binding cassette sub-family B member 6 (Homo sapiens) (Q9NP58 whole entry, looked up): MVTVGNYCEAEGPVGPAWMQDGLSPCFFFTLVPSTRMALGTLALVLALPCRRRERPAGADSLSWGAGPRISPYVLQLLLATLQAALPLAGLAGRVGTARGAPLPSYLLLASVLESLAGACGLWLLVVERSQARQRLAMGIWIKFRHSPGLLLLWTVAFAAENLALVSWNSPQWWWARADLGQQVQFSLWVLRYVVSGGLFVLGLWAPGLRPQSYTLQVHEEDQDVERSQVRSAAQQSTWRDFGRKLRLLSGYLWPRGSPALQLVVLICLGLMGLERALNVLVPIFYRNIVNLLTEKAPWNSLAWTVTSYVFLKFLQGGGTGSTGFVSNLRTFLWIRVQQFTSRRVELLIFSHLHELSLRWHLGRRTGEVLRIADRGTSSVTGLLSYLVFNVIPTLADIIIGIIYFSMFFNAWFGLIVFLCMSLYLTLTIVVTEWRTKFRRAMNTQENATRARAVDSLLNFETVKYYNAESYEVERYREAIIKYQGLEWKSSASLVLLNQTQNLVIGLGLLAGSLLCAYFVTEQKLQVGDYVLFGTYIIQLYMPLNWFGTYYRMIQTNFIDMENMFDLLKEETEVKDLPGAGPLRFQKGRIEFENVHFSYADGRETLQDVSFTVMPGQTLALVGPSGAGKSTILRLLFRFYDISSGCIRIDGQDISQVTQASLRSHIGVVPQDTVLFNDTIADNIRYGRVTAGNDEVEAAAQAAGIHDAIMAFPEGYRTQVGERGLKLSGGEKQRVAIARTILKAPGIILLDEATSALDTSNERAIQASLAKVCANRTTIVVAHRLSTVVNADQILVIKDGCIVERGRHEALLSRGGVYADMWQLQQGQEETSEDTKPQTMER
# [20] = promoters of myeloid differentiation in arrested cells, primary screen, cell-based, GFP/MAC1 double positive, flow cytometry, validation set (AID 588685;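 active means differentiation response of at least 50%, scaled between solvent and reference control, from cells with both markers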;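 further: compound exposure lasts four days before antibody staining and flow analysis; 0% = DMSO wells and 100% = 5 µM fulvestrant positive control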); conditions: ER-HoxA9 marrow cells, stronger effect = higher value
# [21] = measured here: daughter cell gate
# [22] = measured here: mother cell gate
# [23] = measured here: daughter cell gate response
# [24] = measured here: mother cell gate response
smiles,measurement,setting,value
O=C1NC(=O)N(Cc2ccco2)C(=O)/C1=C\c1ccc(-c2ccc(F)cc2)o1,GFP response vs DMSO,[1],96.9% (inactive)
same,GFP response vs DMSO,[1]; [21],97.6%
same,GFP response vs DMSO,[1]; [22],94%
same,GFP response relative to DMSO,[2],119% (inactive)
same,GFP response relative to DMSO,[2]; [23],115%
same,GFP response relative to DMSO,[2]; [24],121%
same,"GFP response, % of DMSO",[3],91.7% (inactive)
same,"GFP response, % of DMSO",[3]; [21],99.3%
same,"GFP response, % of DMSO",[3]; [22],83.7%
O=C1/C(=C\c2ccc(Cl)c(Cl)c2)N2CCC1CC2,GFP response vs DMSO,[1],102% (inactive)
same,GFP response vs DMSO,[1]; [21],101%
same,GFP response vs DMSO,[1]; [22],99.1%
same,GFP response relative to DMSO,[2],124% (inactive)
same,GFP response relative to DMSO,[2]; [23],119%
same,GFP response relative to DMSO,[2]; [24],130%
same,"GFP response, % of DMSO",[3],100% (inactive)
same,"GFP response, % of DMSO",[3]; [21],101%
same,"GFP response, % of DMSO",[3]; [22],96.8%
O=C1C=Cc2ccccc2C1=O,percent of DMSO control GFP,[4],102% (inactive)
same,GFP response vs DMSO,[5],116% (inactive)
same,percent response of DMSO control,[6],116% (inactive)
same,GFP response vs DMSO,[7],89.1% (inactive)
same,double positive events,[8],43.3%
same,vesicle binding response,[8],71.6% (active)
same,inhibition,[9],-65.3% (inactive)
same,superoxide response (% of plate),[10],129% (inactive)
same,aptamer binding inhibition,[11],2% (inactive)
same,inhibition,[12],8% (inactive)
same,response,[13],1.9% (inactive)
same,binding (% of control),[14],109% (inactive)
same,inhibition,[15],-1.2% (inactive)
same,inhibition,[16],1.7% (inactive)
same,inhibition,[17],1.9% (inactive)
same,efflux inhibition (fraction of control),[18],-0.09 (inactive)
same,inhibition,[19],7% (inactive)
same,differentiation response,[20],5.73% (inactive)
C=CC1CN2CCC1CC2[C@@H](OC(=O)c1ccc(OC)cc1)c1ccnc2ccccc12 (stereo not given in full),percent of DMSO control GFP,[4],96.1% (inactive)
same,percent response of DMSO control,[6],107% (inactive)
same,GFP response vs DMSO,[7],74.8% (inactive)
same,double positive events,[8],59.2%
same,vesicle binding response,[8],222% (inactive)
same,inhibition,[9],4.52% (inactive)
same,superoxide response (% of plate),[10],105% (inactive)
same,aptamer binding inhibition,[11],-2% (inactive)
same,inhibition,[12],-4.1% (inactive)
same,response,[13],-0.74% (inactive)
same,binding (% of control),[14],109% (inactive)
same,inhibition,[15],2.8% (inactive)
same,inhibition,[16],0.4% (inactive)
same,inhibition,[17],-2% (inactive)
same,efflux inhibition (fraction of control),[18],0.01 (inactive)
same,inhibition,[19],5% (inactive)
same,differentiation response,[20],-8.19% (inactive)
O=C1NC(=O)N(c2ccccc2)C(=O)/C1=C\c1ccc([N+](=O)[O-])o1,GFP response vs DMSO,[1],98.7% (inactive)
same,GFP response vs DMSO,[1]; [21],99.8%
same,GFP response vs DMSO,[1]; [22],98%
same,GFP response relative to DMSO,[2],101% (inactive)
same,GFP response relative to DMSO,[2]; [23],101%
same,GFP response relative to DMSO,[2]; [24],102%
same,"GFP response, % of DMSO",[3],103% (inactive)
same,"GFP response, % of DMSO",[3]; [21],105%
same,"GFP response, % of DMSO",[3]; [22],104%
Cc1cc(C=C2C(=O)N(C)C(=S)N(C)C2=O)c(C)n1-c1ccncc1,GFP response vs DMSO,[1],92.8% (inactive)
same,GFP response vs DMSO,[1]; [21],91.1%
same,GFP response vs DMSO,[1]; [22],88.6%
same,GFP response relative to DMSO,[2],114% (inactive)
same,GFP response relative to DMSO,[2]; [23],108%
same,GFP response relative to DMSO,[2]; [24],117%
same,"GFP response, % of DMSO",[3],69.1% (inactive)
same,"GFP response, % of DMSO",[3]; [21],70.3%
same,"GFP response, % of DMSO",[3]; [22],64.4%
N#CC(C#N)=Cc1ccc(N2CCCC2)cc1,GFP response vs DMSO,[1],105% (inactive)
same,GFP response vs DMSO,[1]; [21],102%
same,GFP response vs DMSO,[1]; [22],107%
same,GFP response relative to DMSO,[2],111% (inactive)
same,GFP response relative to DMSO,[2]; [23],109%
same,GFP response relative to DMSO,[2]; [24],112%
same,"GFP response, % of DMSO",[3],105% (inactive)
same,"GFP response, % of DMSO",[3]; [21],106%
same,"GFP response, % of DMSO",[3]; [22],104%
